Results: the supplement of paper PMC11732987, “Enantioselective OTUD7B fragment discovery through chemoproteomics screening and high-throughput optimisation” (Communications Chemistry, 2025)

Tests used:
Experiment in all cases: log2 ratio of Biotin-Ahx-Ub-VS probe labelling (fragment/DMSO); higher = less target engagement (more negative = stronger competition), active = hit call of the paper (q ≤ 0.05, log2 ratio ≤ -1)
Settings in all cases: compound concentration: 200 uM; treatment time: 3 h
OTUD6B = biological target: T1, OTUD6B (UniProt Q8N6M0)
T1 sequence (whole entry): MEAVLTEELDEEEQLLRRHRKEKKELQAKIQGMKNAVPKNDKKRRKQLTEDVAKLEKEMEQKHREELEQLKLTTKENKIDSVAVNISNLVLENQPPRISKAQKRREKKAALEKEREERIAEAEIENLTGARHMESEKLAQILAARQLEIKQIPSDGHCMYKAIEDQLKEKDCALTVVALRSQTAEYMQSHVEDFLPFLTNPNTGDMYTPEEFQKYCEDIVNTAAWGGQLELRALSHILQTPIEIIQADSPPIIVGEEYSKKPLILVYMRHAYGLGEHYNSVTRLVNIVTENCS
Summary of the method: (§1)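 Labelling with Biotin-Ahx-Ub-VS (0.5 µM final, 1 h) followed a 3 h triplicate treatment of HEK293T lysate (495 µg per sample, Tris/CHAPS/IGEPAL buffer with protease inhibitors) with fragment at 200 µM or vehicle. Labelled DUBs were NeutrAvidin-enriched, digested with LysC and trypsin, and run by diaPASEF LC-MS/MS. The values, average log2 fragment/vehicle ratios by unpaired t-test, come from global-median-normalised Spectronaut label-free quantities. Proteins with ≥2 unique peptides were used.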

OTUD7B = biological target: T2, OTUD7B (UniProt Q6GQQ9)
T2 sequence (whole entry): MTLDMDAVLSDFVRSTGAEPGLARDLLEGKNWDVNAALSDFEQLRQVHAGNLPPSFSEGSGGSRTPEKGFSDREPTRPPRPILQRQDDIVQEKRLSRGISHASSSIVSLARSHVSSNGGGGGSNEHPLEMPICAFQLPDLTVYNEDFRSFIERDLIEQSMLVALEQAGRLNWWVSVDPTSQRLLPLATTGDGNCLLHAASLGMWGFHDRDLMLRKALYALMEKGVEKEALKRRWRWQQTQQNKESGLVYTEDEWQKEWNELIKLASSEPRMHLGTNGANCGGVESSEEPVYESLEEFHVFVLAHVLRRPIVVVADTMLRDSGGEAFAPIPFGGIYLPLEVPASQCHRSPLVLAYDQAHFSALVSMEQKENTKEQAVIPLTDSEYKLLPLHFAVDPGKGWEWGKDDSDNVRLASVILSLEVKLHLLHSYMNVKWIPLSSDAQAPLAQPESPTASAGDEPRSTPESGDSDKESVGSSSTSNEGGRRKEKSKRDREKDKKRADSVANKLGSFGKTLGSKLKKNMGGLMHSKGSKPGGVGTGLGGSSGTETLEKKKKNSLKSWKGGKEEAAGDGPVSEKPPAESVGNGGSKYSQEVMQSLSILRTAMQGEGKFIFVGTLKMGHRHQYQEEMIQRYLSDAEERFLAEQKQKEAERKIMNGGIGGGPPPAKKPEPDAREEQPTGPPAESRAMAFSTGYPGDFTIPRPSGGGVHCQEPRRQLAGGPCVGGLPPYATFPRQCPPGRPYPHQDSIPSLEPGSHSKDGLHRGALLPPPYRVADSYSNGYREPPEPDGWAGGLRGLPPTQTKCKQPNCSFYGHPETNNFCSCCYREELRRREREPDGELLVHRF
Summary of the method: as §1

PRPF8 = PRPF8 (UniProt Q6P2Q9)
Summary of the method: as §1

PSMD7 = biological target: T3, PSMD7 (UniProt P51665)
T3 sequence (whole entry): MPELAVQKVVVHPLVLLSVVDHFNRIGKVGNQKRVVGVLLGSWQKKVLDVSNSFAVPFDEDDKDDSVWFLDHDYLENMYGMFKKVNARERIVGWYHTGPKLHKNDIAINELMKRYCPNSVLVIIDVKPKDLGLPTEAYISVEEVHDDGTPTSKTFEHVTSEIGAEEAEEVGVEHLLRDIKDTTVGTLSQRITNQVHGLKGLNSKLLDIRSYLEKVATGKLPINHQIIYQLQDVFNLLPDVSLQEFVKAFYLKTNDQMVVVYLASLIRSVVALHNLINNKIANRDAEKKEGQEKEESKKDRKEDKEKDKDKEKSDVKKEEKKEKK
Summary of the method: as §1

UCHL1 = UCHL1 (UniProt P09936)
Summary of the method: as §1

UCHL3 = biological target: T4, UCHL3 (UniProt P15374)
T4 sequence (whole entry): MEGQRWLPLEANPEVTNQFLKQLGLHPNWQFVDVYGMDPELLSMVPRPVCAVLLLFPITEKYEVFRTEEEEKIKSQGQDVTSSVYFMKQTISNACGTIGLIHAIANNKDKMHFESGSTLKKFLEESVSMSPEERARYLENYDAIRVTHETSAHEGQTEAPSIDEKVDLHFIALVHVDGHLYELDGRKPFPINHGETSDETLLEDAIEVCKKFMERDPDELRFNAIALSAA
Summary of the method: as §1

UCHL5 = biological target: T5, UCHL5 (UniProt Q9Y5K5)
T5 sequence (whole entry): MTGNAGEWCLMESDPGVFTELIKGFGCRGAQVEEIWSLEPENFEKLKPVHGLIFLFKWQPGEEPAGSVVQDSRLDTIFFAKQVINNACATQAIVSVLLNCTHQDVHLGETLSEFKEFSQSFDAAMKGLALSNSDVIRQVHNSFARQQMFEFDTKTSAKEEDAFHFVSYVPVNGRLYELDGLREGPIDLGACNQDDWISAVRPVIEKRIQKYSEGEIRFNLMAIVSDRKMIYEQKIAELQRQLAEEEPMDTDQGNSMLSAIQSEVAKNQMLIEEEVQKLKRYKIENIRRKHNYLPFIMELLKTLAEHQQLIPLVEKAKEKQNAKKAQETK
Summary of the method: as §1

USP10 = USP10 (UniProt Q14694)
Summary of the method: as §1

USP15 = biological target: T6, USP15 (UniProt Q9Y4E8)
T6 sequence (whole entry): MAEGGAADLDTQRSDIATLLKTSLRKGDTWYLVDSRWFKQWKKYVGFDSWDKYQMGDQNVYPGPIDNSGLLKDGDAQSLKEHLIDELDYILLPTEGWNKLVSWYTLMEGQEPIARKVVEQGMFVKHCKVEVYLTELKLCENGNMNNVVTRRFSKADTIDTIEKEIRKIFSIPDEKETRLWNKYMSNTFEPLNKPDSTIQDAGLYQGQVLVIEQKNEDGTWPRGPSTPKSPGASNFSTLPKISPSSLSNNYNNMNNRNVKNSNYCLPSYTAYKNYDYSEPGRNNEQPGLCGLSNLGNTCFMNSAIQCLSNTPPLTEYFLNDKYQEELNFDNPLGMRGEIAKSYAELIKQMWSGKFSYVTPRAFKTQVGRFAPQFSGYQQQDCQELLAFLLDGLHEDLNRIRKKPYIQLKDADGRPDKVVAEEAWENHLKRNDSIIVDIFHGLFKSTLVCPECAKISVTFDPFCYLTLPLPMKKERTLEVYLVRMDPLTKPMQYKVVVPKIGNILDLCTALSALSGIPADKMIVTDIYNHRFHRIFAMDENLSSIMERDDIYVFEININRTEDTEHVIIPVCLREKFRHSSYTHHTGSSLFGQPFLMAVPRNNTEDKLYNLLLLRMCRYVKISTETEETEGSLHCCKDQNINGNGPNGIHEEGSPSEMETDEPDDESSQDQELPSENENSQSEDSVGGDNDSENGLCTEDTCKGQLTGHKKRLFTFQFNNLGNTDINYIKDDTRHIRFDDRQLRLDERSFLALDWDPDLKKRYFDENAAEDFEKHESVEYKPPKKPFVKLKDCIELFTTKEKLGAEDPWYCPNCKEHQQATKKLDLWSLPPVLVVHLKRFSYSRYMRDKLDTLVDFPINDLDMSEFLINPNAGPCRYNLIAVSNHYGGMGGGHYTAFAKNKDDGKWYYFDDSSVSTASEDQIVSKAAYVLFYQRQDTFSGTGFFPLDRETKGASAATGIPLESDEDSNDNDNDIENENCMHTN
Summary of the method: as §1

USP16 = USP16 (UniProt Q9Y5T5)
Summary of the method: as §1

Measured: log2 ratio of Biotin-Ahx-Ub-VS probe labelling

USP10, sequence (Q14694 whole entry): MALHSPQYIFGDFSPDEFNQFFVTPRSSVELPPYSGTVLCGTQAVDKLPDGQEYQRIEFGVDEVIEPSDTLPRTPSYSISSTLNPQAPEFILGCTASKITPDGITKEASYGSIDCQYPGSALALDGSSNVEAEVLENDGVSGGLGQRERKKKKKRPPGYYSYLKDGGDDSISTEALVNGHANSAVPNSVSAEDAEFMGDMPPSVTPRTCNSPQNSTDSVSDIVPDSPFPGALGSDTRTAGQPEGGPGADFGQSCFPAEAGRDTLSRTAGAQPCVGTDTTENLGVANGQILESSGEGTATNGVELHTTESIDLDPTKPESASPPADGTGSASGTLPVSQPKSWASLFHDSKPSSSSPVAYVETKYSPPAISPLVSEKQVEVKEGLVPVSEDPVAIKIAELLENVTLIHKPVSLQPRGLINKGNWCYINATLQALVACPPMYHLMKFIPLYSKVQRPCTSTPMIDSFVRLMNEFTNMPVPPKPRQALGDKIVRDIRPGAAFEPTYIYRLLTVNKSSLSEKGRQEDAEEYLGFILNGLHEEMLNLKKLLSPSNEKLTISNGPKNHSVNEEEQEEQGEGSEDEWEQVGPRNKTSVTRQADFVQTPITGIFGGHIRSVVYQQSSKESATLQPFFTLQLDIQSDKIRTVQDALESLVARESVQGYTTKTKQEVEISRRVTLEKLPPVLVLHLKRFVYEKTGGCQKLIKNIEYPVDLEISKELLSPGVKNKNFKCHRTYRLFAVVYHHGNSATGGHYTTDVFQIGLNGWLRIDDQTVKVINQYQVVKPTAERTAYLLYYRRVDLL
UCHL1, sequence (P09936 whole entry, looked up): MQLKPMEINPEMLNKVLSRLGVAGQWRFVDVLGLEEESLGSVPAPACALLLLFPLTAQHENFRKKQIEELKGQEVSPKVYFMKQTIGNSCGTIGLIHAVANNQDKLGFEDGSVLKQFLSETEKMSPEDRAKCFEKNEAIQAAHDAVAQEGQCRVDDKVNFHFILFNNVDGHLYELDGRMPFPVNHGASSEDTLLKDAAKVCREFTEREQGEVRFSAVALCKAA
USP16, sequence (Q9Y5T5 whole entry, looked up): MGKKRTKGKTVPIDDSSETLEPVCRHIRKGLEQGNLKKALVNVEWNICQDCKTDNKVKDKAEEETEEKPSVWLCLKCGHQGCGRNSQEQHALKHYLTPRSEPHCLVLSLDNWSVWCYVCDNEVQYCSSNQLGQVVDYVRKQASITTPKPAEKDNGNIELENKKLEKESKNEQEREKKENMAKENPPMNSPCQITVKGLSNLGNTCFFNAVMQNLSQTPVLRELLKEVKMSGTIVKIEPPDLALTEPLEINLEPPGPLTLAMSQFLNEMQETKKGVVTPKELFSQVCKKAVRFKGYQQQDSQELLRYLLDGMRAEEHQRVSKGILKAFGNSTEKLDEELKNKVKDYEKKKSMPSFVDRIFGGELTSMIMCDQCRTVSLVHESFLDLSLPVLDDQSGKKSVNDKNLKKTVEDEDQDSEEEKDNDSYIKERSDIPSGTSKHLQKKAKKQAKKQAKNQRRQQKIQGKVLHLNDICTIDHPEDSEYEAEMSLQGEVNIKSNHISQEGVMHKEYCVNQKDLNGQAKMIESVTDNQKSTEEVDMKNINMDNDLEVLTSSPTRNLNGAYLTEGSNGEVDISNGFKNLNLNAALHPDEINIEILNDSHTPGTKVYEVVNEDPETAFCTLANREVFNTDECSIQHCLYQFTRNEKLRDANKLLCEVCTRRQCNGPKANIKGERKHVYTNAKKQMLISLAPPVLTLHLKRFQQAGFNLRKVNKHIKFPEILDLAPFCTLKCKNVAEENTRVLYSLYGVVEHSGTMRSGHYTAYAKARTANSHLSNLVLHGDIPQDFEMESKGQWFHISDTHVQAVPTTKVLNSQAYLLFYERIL

NC(=O)C(Cc1ccccc1)NC(=O)CCl (stereo not given)
inactive: OTUD6B -0.129 | OTUD7B -0.38 | PRPF8 -0.0593 | PSMD7 -0.0419 | UCHL3 0.313 | UCHL5 -0.295 | USP10 -0.0595 | USP15 -0.0229 | USP16 0.0723
active: UCHL1 -1.73
